Assay in all cases: DAPPL (digital affinity profiling via proximity ligation, sequencing); 10 mM Tris-HCl pH 7.5, 50 mM NaCl, 1 mM DTT, 4% glycerol, room temperature, 30 min; GST-TFs on glutathione beads, 16-mer random dsDNA library, 0.1% formaldehyde crosslink after washing; high values mean tight binding
Assay [1] has as its target T1, FEV (Homo sapiens, UniProt Q99581 1-238).
T1 sequence: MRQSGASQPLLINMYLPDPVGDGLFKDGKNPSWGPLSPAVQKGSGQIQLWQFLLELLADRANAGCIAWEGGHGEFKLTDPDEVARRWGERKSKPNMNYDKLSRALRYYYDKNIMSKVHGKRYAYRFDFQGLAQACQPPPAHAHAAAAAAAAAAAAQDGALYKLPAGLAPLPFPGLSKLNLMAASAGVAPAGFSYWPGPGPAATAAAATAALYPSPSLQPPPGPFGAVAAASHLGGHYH
The following applies: protein: recombinant; tags: N-terminal GST; dsDNA, one strand shown. An outline of the steps:
(§1)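 Yeast served to express human transcription factors as GST fusions, which were then captured on glutathione beads and labelled with DNA barcodes. Pooled with a tag-only sample, they were incubated with 200 nmole of a 16-mer random double-stranded DNA library for 30 min at room temperature in Tris/NaCl/DTT/glycerol buffer, washed, crosslinked with 0.1% formaldehyde, ligated by proximity, amplified by PCR and sequenced. Dividing each hexamer's read frequency for a factor by its frequency for the tag-only sample gives the binding signal.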

Assay [2] concerns the target ETV5 (Homo sapiens, UniProt P41161 1-510). The following applies: protein: recombinant; tags: N-terminal GST; dsDNA, one strand shown. An outline of the steps: as §1
Assay [3] deals with HSF1 (Homo sapiens, UniProt Q00613 1-529). Particulars: protein: recombinant; tags: N-terminal GST; chain copies: 3; dsDNA, one strand shown. An outline of the steps:
as §1

The target of assay [4] is T2, SPIC (Homo sapiens, UniProt Q8N5J4 1-248).
T2 sequence: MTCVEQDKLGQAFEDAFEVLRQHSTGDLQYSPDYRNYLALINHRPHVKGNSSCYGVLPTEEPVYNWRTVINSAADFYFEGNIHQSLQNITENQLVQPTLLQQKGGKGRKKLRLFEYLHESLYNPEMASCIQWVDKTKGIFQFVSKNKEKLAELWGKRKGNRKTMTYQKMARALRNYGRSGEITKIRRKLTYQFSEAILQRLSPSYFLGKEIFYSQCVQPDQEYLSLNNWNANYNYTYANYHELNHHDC
Particulars: protein: recombinant; tags: N-terminal GST; dsDNA, one strand shown. Summed up:
as §1

In assay [5] the target is ELF4 (Homo sapiens, UniProt Q99607 1-663). The following applies: protein: recombinant; tags: N-terminal GST; dsDNA, one strand shown. Summed up: as §1
The target of assay [6] is T3, ELK4 (Homo sapiens, UniProt P28324-2 1-405).
T3 sequence: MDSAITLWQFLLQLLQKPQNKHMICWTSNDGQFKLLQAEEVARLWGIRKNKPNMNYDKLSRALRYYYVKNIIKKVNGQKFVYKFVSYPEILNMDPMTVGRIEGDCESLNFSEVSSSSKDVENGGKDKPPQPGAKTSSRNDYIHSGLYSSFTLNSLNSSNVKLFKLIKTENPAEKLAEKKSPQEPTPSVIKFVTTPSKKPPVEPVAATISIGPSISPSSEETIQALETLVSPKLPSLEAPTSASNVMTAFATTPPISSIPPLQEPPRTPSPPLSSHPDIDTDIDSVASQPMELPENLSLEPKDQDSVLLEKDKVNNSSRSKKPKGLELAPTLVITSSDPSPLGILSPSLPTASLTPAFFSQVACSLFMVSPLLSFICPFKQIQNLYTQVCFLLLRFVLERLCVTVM
The following applies: protein: recombinant; tags: N-terminal GST; dsDNA, one strand shown. Summed up:
as §1

Assay [7] deals with T4, ETV2 (Homo sapiens, UniProt O00321 1-342).
T4 sequence: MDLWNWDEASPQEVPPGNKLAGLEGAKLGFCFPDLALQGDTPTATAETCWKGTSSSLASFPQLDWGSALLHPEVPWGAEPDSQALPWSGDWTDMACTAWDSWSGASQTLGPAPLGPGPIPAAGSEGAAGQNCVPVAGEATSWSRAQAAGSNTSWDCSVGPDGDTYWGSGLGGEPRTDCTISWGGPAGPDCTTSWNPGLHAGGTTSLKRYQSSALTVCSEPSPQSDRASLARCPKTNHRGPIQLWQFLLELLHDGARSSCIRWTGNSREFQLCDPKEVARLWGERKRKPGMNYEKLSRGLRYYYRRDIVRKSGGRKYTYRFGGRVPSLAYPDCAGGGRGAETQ
Particulars: protein: recombinant; tags: N-terminal GST; dsDNA, one strand shown. An outline of the steps: as §1

Assay [8] addresses T5, ELF3 (Homo sapiens, UniProt P78545 1-371).
T5 sequence: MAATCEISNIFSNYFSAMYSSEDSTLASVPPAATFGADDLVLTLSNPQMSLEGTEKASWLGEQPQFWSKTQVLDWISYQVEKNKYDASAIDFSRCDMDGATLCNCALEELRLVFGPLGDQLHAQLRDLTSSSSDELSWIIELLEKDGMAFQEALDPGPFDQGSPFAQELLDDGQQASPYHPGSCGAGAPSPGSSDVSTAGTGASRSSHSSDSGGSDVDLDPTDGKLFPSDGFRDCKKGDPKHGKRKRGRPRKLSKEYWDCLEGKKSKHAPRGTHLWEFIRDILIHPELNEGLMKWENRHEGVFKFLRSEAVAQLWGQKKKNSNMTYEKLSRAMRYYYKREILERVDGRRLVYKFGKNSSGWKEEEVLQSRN
The following applies: protein: recombinant; tags: N-terminal GST; dsDNA, one strand shown. Summed up:
as §1

In assay [9] the target is CRX (Homo sapiens, UniProt O43186 1-299). Particulars: protein: recombinant; tags: N-terminal GST; dsDNA, one strand shown. An outline of the steps:
as §1

For assay [10], the target named is ETV1 (Homo sapiens, UniProt P50549 1-477). Particulars: protein: recombinant; tags: N-terminal GST; dsDNA, one strand shown. Summed up: as §1
Assay [11] concerns the target T6, ERF (Homo sapiens, UniProt P50548 1-548).
T6 sequence: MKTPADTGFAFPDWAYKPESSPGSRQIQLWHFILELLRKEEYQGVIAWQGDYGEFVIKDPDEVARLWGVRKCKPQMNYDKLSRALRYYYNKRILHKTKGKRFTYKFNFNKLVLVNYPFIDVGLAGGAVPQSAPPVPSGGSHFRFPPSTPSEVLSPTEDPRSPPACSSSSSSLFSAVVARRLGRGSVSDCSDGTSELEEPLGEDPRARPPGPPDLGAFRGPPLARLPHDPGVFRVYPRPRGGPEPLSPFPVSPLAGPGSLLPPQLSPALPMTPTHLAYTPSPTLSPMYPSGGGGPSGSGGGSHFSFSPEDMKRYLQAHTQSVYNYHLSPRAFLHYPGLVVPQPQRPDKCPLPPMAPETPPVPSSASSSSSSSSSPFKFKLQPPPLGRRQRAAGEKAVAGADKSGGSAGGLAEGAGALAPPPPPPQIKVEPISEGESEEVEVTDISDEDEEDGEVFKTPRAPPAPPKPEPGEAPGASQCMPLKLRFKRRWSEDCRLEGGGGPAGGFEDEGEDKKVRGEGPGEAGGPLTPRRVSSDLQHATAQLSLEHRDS
The following applies: protein: recombinant; tags: N-terminal GST; dsDNA, one strand shown. An outline of the steps:
as §1

Assay [12] deals with T7, ETV3L (Homo sapiens, UniProt Q6ZN32 1-361).
T7 sequence: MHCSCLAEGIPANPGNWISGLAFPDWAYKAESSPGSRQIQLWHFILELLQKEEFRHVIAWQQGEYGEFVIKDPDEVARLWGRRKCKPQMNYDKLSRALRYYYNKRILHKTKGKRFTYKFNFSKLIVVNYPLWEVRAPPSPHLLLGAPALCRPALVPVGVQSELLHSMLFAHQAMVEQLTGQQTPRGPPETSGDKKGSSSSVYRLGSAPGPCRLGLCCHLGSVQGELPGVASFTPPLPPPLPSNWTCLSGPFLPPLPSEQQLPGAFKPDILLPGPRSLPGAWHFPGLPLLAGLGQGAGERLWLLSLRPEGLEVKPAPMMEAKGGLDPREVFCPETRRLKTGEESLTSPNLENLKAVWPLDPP
Particulars: protein: recombinant; tags: N-terminal GST; dsDNA, one strand shown. Summed up:
as §1

The target of assay [13] is T8, ETS2 (Homo sapiens, UniProt P15036 1-469).
T8 sequence: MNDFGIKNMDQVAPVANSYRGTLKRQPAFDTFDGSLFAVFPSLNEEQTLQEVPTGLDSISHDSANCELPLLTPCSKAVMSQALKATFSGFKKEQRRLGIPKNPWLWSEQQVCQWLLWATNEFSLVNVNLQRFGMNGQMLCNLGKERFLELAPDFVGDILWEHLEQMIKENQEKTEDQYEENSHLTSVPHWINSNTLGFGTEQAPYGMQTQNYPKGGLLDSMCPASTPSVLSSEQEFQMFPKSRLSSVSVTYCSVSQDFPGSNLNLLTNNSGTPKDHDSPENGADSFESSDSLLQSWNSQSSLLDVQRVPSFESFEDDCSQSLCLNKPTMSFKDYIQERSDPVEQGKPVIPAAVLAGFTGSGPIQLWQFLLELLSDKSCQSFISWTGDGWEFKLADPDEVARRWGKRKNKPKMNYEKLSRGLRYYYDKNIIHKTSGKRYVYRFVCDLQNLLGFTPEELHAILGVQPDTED
The following applies: protein: recombinant; tags: N-terminal GST; dsDNA, one strand shown. An outline of the steps:
as §1

For assay [14], the target named is T9, SPDEF (Homo sapiens, UniProt O95238 1-335).
T9 sequence: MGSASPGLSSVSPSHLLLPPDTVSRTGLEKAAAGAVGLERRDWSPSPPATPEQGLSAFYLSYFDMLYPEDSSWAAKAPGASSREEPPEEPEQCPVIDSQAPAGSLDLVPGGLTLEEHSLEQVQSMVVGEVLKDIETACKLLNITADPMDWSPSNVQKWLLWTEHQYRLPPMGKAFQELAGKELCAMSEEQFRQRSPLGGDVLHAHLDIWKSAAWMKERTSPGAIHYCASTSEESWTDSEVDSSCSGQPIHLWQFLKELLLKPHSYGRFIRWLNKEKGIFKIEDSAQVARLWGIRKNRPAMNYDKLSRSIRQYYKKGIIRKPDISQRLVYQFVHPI
The following applies: protein: recombinant; tags: N-terminal GST; dsDNA, one strand shown. Summed up:
as §1

The target in assay [15] is T10, ETV7 (Homo sapiens, UniProt Q9Y603 1-341).
T10 sequence: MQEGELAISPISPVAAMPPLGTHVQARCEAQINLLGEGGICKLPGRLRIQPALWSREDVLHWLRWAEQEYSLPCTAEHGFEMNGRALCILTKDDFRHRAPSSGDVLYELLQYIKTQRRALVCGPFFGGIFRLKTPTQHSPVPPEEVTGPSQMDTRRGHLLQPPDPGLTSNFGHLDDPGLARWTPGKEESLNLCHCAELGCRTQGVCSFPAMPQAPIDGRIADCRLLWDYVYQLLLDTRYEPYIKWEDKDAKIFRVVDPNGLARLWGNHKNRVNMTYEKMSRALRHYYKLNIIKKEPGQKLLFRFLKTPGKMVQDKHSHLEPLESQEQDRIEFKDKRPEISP
Particulars: protein: recombinant; tags: N-terminal GST; dsDNA, one strand shown. An outline of the steps: as §1

The target in assay [16] is T11, ELF5 (Homo sapiens, UniProt Q9UKW6-2 1-255).
T11 sequence: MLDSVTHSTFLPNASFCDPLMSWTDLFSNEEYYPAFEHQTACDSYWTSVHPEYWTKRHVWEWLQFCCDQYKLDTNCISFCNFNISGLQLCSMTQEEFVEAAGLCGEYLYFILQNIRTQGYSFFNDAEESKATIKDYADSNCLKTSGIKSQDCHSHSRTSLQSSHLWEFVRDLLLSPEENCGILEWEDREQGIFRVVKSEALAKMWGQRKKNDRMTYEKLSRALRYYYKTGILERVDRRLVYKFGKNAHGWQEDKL
Particulars: protein: recombinant; tags: N-terminal GST; dsDNA, one strand shown. An outline of the steps:
as §1

The target in assay [17] is T12, ETV3 (Homo sapiens, UniProt P41162-2 1-143).
T12 sequence: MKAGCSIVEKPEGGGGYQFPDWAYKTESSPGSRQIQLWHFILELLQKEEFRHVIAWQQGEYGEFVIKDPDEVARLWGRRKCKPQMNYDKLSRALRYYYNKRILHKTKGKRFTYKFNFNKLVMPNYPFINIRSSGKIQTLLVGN
The following applies: protein: recombinant; tags: N-terminal GST; dsDNA, one strand shown. Summed up:
as §1

Assay [18] concerns the target ETV6 (Homo sapiens, UniProt P41212 1-452). Particulars: protein: recombinant; tags: N-terminal GST; dsDNA, one strand shown. Summed up: as §1

Chain of HSF1 (Q00613 whole entry): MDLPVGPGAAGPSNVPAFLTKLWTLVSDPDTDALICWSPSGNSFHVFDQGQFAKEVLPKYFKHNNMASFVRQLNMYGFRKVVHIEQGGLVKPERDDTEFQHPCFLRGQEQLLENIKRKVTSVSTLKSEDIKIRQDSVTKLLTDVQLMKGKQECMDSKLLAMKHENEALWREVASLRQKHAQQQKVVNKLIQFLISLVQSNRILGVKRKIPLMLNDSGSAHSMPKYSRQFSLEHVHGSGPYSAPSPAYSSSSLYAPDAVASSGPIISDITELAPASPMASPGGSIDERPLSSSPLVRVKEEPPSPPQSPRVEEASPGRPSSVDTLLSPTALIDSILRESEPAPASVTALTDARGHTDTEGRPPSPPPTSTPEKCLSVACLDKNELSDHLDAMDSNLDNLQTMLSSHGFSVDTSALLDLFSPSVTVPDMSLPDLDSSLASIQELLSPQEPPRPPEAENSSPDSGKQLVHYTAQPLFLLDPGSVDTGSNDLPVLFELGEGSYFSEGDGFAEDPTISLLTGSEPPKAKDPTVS
Chain of ELF4 (Q99607 whole entry): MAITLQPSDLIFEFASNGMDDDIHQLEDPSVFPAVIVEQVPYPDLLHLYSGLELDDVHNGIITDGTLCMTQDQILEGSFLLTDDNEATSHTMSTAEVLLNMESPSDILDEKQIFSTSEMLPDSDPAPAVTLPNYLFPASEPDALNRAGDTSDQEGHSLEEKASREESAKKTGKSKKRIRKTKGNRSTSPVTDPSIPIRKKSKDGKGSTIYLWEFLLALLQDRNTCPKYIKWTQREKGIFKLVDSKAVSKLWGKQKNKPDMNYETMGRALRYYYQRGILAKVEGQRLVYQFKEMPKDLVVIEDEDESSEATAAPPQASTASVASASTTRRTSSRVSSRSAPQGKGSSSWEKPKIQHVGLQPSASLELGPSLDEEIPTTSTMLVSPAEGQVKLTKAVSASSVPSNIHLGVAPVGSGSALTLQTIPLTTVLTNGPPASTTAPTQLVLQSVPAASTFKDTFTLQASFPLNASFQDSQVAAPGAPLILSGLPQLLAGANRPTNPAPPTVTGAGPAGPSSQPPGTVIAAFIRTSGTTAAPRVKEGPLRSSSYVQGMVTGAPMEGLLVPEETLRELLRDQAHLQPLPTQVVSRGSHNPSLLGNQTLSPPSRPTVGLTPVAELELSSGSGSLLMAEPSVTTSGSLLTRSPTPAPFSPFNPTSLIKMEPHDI
Chain of CRX (O43186 whole entry): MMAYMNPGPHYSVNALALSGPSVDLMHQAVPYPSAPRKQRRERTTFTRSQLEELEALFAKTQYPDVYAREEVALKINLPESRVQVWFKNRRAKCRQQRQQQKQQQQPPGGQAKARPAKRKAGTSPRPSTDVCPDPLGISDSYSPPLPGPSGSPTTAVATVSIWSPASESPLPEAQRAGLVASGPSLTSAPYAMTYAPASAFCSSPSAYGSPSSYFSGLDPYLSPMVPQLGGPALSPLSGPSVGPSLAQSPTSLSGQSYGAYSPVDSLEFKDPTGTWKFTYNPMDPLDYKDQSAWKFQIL
Chain of ETV1 (P50549 whole entry): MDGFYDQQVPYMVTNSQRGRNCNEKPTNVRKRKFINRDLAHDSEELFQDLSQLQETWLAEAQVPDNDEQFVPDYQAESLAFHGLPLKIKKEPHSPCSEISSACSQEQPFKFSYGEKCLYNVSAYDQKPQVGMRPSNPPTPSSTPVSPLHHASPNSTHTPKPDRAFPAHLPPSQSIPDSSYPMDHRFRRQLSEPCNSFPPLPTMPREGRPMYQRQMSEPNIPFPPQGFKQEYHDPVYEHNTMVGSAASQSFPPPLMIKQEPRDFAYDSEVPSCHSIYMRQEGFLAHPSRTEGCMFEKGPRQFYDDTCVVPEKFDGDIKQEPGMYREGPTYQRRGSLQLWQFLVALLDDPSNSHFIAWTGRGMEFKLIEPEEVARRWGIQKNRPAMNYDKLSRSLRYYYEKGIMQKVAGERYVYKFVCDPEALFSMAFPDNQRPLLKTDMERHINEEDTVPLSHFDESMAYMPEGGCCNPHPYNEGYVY
Chain of ETV5 (P41161 whole entry): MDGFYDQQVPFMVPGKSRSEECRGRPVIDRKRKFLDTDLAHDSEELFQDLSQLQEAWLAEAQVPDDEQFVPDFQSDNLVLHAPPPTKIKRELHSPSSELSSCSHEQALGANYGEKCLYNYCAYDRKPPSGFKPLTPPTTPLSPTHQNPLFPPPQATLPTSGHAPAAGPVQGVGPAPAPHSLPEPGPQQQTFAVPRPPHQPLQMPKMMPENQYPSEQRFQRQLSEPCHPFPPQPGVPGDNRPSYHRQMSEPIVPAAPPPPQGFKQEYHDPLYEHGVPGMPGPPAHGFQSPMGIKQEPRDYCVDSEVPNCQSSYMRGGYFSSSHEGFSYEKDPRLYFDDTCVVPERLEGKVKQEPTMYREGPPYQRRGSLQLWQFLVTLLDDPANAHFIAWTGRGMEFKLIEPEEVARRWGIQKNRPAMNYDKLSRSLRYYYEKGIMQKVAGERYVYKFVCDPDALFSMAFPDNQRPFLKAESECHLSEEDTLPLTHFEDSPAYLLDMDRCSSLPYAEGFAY
Chain of ETV6 (P41212 whole entry): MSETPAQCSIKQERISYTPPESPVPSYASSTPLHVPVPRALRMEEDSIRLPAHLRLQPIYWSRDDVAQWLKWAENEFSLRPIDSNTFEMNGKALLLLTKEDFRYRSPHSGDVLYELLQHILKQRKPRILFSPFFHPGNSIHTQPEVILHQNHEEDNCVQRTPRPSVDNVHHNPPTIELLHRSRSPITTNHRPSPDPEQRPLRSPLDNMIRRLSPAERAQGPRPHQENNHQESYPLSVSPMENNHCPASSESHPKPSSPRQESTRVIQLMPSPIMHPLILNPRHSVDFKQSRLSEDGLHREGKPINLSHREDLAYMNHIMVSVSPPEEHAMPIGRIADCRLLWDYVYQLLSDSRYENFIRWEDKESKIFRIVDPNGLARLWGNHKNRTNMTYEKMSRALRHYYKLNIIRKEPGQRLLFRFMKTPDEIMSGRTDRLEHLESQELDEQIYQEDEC

With CTACCG, the binding signal in assay [1] is 1.7 fold enrichment (6-mer frequency, TF over GST control); in assay [2] it was 1.64 fold enrichment (6-mer frequency, TF over GST control); in assay [3] it was 1.16 fold enrichment (6-mer frequency, TF over GST control); in [4] it was 1.62 fold enrichment (6-mer frequency, TF over GST control); in assay [5], 1.59 fold enrichment (6-mer frequency, TF over GST control); in assay [6] it was 1.38 fold enrichment (6-mer frequency, TF over GST control). Moreover, the binding signal in [7] is 1.47 fold enrichment (6-mer frequency, TF over GST control); in assay [8], 1.67 fold enrichment (6-mer frequency, TF over GST control); in assay [9], 1.02 fold enrichment (6-mer frequency, TF over GST control); in assay [10] it was 1.62 fold enrichment (6-mer frequency, TF over GST control); in [11], 1.62 fold enrichment (6-mer frequency, TF over GST control); in assay [12] it was 1.69 fold enrichment (6-mer frequency, TF over GST control). The binding signal in assay [13] was 1.63 fold enrichment (6-mer frequency, TF over GST control); in assay [14], 1.63 fold enrichment (6-mer frequency, TF over GST control); in [15], 1.54 fold enrichment (6-mer frequency, TF over GST control); in assay [16] it was 1.64 fold enrichment (6-mer frequency, TF over GST control); in assay [17], 1.58 fold enrichment (6-mer frequency, TF over GST control); in [18] it was 1.53 fold enrichment (6-mer frequency, TF over GST control).

The record behind these values is paper PMC7862700, “An all-to-all approach to the identification of sequence-specific readers for epigenetic DNA modifications on cytosine”.
